Screening data: PubChem BioAssay, Broad Institute
SIRT5 inh – blocks human SIRT5 desuccinylation of peptide; inhibition, % at 15 µM; 330,000 tested, 1.1% active; Purified SirT5, succinyl-peptide AMC, trypsin-coupled fluorescence; Q9NXA8; in the data active means inhibition above about 15%
Casp6 inh – caspase-6 (human) enzyme inhibition; P55212; purified caspase-6, Z-VEID-R110 cleavage fluorescence; inhibition, % at 12.5 µM; 350,000 tested, 0.53% active; AID 686996;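 active means mean inhibition across replicates at least about 35%, with every replicate also reaching that limit, limit read from the data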;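 further: 0% = median of neutral control wells and 100% = no fluorescence left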
PfHsp90 yeast 2 – reduces growth (ATP signal) of yeast expressing P. falciparum Hsp90 | 310,000 tested, 0.32% active | inhibition, % at 9.4 µM | S. cerevisiae expressing PfHsp90, BacTiter-Glo ATP, 48 h; yeast lacking PDR1 and PDR3 efflux regulators | AID 504621;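 active means every replicate shows inhibition above about 80%, whatever the replicate mean, limit read from the data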;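 further: 0% = DMSO neutral controls and 100% = 20 µM radicicol positive controls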
NSD2 inh – inhibitors of human histone methyltransferase NSD2; 310,000 tested, 0.54% active; inhibition, % at 12.5 µM; NSD2 peptide methylation, AlphaScreen, 120 min; O96028; in the data active means inhibition above about 50%
Target sequence (O96028 whole entry, looked up): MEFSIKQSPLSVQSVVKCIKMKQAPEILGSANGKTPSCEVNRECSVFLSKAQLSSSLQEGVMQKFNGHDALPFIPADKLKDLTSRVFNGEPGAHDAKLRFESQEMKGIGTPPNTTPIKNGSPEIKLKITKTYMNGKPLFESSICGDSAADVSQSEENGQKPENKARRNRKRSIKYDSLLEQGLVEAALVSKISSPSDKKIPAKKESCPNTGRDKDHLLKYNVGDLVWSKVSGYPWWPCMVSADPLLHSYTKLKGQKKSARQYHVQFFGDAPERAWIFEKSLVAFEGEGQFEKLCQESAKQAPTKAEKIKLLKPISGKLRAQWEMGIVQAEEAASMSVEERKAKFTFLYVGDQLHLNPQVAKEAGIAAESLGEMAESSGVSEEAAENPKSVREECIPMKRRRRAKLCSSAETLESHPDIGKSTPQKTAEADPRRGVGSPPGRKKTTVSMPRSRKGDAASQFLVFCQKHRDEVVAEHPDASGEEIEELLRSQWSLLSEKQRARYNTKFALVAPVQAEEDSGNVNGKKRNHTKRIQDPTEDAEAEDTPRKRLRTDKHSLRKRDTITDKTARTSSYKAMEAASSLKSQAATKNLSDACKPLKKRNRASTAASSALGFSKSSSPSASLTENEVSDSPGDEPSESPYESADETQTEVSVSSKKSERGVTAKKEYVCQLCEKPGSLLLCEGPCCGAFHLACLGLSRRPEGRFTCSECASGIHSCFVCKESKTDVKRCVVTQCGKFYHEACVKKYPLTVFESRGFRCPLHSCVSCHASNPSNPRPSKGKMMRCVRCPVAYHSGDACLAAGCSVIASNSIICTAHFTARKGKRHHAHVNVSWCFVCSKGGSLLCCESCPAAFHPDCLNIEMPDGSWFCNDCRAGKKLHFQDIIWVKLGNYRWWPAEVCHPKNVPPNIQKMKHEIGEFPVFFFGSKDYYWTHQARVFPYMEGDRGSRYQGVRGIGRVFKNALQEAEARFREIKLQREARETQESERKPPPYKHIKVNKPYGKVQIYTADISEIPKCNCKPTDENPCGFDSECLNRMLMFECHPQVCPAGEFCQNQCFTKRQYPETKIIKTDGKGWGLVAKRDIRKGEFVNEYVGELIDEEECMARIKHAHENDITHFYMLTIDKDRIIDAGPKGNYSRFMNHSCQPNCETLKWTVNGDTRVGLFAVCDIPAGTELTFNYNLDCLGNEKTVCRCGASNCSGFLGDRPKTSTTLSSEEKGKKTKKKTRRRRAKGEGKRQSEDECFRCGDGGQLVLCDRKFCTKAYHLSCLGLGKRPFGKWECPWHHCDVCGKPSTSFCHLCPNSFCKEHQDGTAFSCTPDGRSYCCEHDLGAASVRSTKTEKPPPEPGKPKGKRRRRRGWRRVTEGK
ARNT TACC3 PPI – disruptors of human ARNT/TACC3 interaction; Q9Y6A5; AlphaScreen His-ARNT PAS-B/GST-TACC3 binding, luminescence; TACC3 fragment carries E629A point mutation; inhibition, % at 9.99 µM; 390,000 tested, 0.66% active; AID 623870;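 active means mean inhibition of replicates at least 50% and at least half of replicates each reaching 50%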;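 further: 0% = complete ARNT plus TACC3 wells and 100% = ARNT alone without TACC3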
Numbers without * were called inactive; nt = not tested or not shown. Only some compounds are listed: those with a hit (about 2.1% of all), similar ones and a draw of the others.

SMILES	SIRT5 inh	Casp6 inh	PfHsp90 yeast 2	NSD2 inh	ARNT TACC3 PPI
Cc1nc(N)sc1C(=O)N/N=C/c1ccc([N+](=O)[O-])cc1	-1.9	-1.0	nt	-0.6	nt
Cc1ccc(S(=O)(=O)/N=C2/NC(=O)/C(=C/c3cc([N+](=O)[O-])ccc3O)S2)cc1	12.2	37.2*	-14.3	11.1	nt
CCCC#Cc1ccc2c(c1)O[C@@H](CN(C)Cc1ccccc1)[C@@H](C)CN([C@H](C)CO)S2(=O)=O	-1.7	-1.8	nt	nt	14.3
CNC[C@H]1Oc2ccc(NC(=O)Nc3cccc4ccccc34)cc2CC(=O)N([C@H](C)CO)C[C@@H]1C	-1.1	-1.2	nt	nt	-1.2
CC(C)C(=O)Nc1ccc2c(c1)C(=O)N(C)[C@@H]1CC[C@H](CC(=O)N[C@@H](C)c3ccccc3)O[C@H]1CO2	nt	nt	nt	nt	-9.1
CN1CCN(C2=C(NS(=O)(=O)c3cccs3)C(=O)c3ccccc3C2=O)CC1	-0.4	47.1*	9.5	6.3	-4.1
COc1ccc(-c2ccc([C@@H]3[C@H]4CN(C(=O)Cc5ccccn5)CC(=O)N4[C@H]3CO)cc2)cc1	27.7*	nt	nt	nt	nt
O=C(CN1C(=O)NC2(CCCC2)C1=O)N1CCN(c2ccccc2O)CC1	17.8*	-1.6	-9.6	2.8	0.7
CO[C@H]1CN(C)C(=O)c2ccc(NS(=O)(=O)c3ccc(C)cc3)cc2OC[C@H](C)NC[C@H]1C	-3.0	-0.3	nt	nt	3.5
Cc1ccc(S(=O)(=O)N2CCCCC2)cc1NC(=O)COc1ccccc1	14.7	1.6	-25.5	-1.3	-8.5
CCOc1ccc2nc(/N=C/c3c(C)[nH]n(-c4ccccc4)c3=O)sc2c1	nt	nt	12.7	4.1	27.4*
CN1C(=O)c2cc(NC(=O)C3CCCC3)ccc2OC[C@@H]2O[C@@H](CC(=O)NCc3ccccc3F)CC[C@@H]21	-0.8	-0.4	nt	nt	nt
COc1cccc(CNC(=O)C[C@@H]2C=C[C@@H](NC(C)=O)[C@@H](CO)O2)c1	4.9	0.5	nt	nt	1.3
Cc1noc(/C=C/N(C)C)c1S(=O)(=O)N1CCCC(C(=O)N2CCCCC2)C1 (centres undefined)	17.2*	1.7	16.8	nt	-1.8
O=C(CNC(=O)c1ccncc1)N/N=C/c1cc(Br)ccc1O	nt	nt	-24.2	-4.5	46.4*
O=C(C[C@H]1C=C[C@@H](NC(=O)NC2CCCCC2)[C@@H](CO)O1)NCc1ccc(F)cc1	1.5	0.9	nt	nt	-6.4
O=C(Nc1cc(F)ccc1F)N1CCCCN2[C@H](CO)[C@H](c3ccc(-c4cncnc4)cc3)[C@H]2C1	8.6	1.4	nt	nt	-10.9
C[C@H](CO)N1C[C@H](C)[C@@H](CN(C)Cc2ccc(C(F)(F)F)cc2)OCCCC[C@H](C)Oc2ccc(NS(=O)(=O)c3ccc(Cl)cc3)cc2C1=O	18.6*	-2.9	nt	nt	15.9
CO[C@@H]1CN(C)C(=O)c2cc(NS(=O)(=O)c3cccc(C)c3)ccc2OC[C@@H](C)NC[C@H]1C	3.7	-4.2	nt	nt	12.7*
O=C(OCC(=O)N1CCN(C(=O)c2ccco2)CC1)c1cn(-c2ccccc2)nc1-c1ccccc1	nt	nt	10.4	0.4	-18.2
COc1cccc(S(=O)(=O)Nc2ccc3c(c2)C(=O)N(C)C[C@@H](OC)[C@H](C)CN(C(=O)Cc2cccnc2)[C@@H](C)CO3)c1	nt	-2.0	nt	nt	-7.1
CCN1CCS/C1=C\C=C\C1=[N+](CC)CCS1	18.4*	-12.4	31.7	11.0	6.5
O=C1NN(c2ccccc2)C(=O)/C1=C/c1ccc(Sc2ccc(Cl)cc2)o1	2.9	39.8*	-2.0	nt	1.6
COc1cccc(C#Cc2ccc([C@H]3[C@@H](CO)N4C(=O)CN(S(=O)(=O)c5ccccc5C)C[C@H]34)cc2)c1	-1.1	0.5	nt	nt	nt
O=C(COC(=O)CNC(=O)c1ccccc1)NC(=O)NC1CCCCC1	23.2*	0.4	5.0	0.6	-7.4
SMILES	SIRT5 inh	Casp6 inh	PfHsp90 yeast 2	NSD2 inh	ARNT TACC3 PPI
CCCC(=O)Nc1ccc2c(c1)OC[C@H](C)N(Cc1ccccn1)C[C@@H](C)[C@H](OC)CN(C)C2=O	0.9	-2.4	nt	nt	6.1
C/C(=N\Nc1ncc(Cl)cc1Cl)c1ccccn1	nt	nt	107.9*	nt	73.0*
O=C1CN(S(=O)(=O)Cc2ccccc2)C[C@H]2[C@@H](c3ccc(C#CCC4CCCC4)cc3)[C@@H](CO)N12	15.5*	0.6	nt	nt	nt
CCOc1ccc(Br)cc1C1=NN(C(C)=O)C(c2ccc([N+](=O)[O-])s2)O1 (centres undefined)	-1.2	5.2	107.6*	2.0	25.7
Cc1ccc(NC(=O)CC2SC3=NCCN3C2=O)cc1 (centres undefined)	nt	nt	-82.2	-3.6	2.1
C[C@@H]1CCCCO[C@@H](CN(C)S(=O)(=O)c2ccc(Cl)cc2)[C@H](C)CN([C@H](C)CO)C(=O)c2cc(NS(=O)(=O)c3cccs3)ccc2O1	8.9	0.2	nt	nt	14.8
